In one assay the test system is T1, PIK4CB.
T1 construct: gene PI4KB

We go through eight compounds from paper PMC5540273 (PLoS ONE, 2017).

SMILES strings stand for the structures.
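Note: kd values determined as follow-up on hits from a single-replicate KINOMEscan panel screen.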

Take `O=C(Nc1n[nH]c2cc(-c3cccc(F)c3)ccc12)C1CC1` [SB-735464]: the Kd (commonly the free concentration of one partner at which half of the binding sites on the other are occupied at equilibrium, for simple one-to-one binding) with NLK was 87 nM. As for `O=C1Cc2cc(Nc3nc(NCc4cccc(S(=O)(=O)C(F)(F)F)c4)ncc3C(F)(F)F)ccc2N1`, the Kd with PAK4 and in the assay on PIM1 was over 10000 nM throughout. In the assay with PDGFRB, `Cc1ccc(NC(=O)c2ccnc(N3CCN(C)CC3)c2)cc1-c1ccc(C(=O)NCC2CC2)cc1` [GW775604] displayed a Kd of 300 nM. This counts as sub-micromolar.

`Cc1nnc(-c2ccc3ncc(-c4ccc(S(C)=O)cc4)n3c2)o1` (stereo not shown) returned a Kd in the assay with PDGFRB of 490 nM. `N#Cc1c(N2CCOCC2)sc(-c2ccn[nH]2)c1-c1ccc(Cl)cc1` had a Kd in the assay on PIK3CA of 32 nM.

For the compound `NS(=O)(=O)c1cccc(-c2ccc3nccc(-c4cccc(S(N)(=O)=O)c4)c3c2)c1` [GW867253], the dissociation constant (Kd) with PIK3CG came out at 81 nM; with PIK4CB, 32 nM. `NS(=O)(=O)c1cccc(-c2ccc3ncc(N4CCOCC4)nc3c2)c1` [GSK1535721] yielded a Kd with PIK4CB of 860 nM.

In the case of `Cc1nnc(-c2ccc3occ(-c4ccc(C(C)O)cc4)c3c2)o1` (stereo not shown), the Kd with PIM2 came out at 940 nM.
